Results published in PubChem BioAssay (NCATS).
Inconclusive results are not listed. Calls of active or inactive are those of the source. The call rests on the fitted dose curve; in most records, active means well fitted curve in the direction sought with a large enough effect; inconclusive means small, poorly fitted or top-dose-only effect, or another doubt; inactive means no such curve, though single readings can be large; an effect the other way counts as inactive or inconclusive.

What was measured:
[1] = molecular target: Single-stranded DNA cytosine deaminase (Homo sapiens) (UniProt Q9GZX7); assay: Validation qHTS assay for inhibitors of Activation Induced Cytidine Deaminase (AID): AID signal (AID 1347429)
Outline: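 Compounds (final up to 114 uM) preincubated with AID plus UDG; 250 nM DJC20/DJC23 substrate mix (4x stock) added, 4 hr at room temperature, then NaOH, 30 min. Read 1 fluorescence at 540 nm excitation, 590 nm emission.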

[2] = Primary qHTS for inhibitors of La Crosse Virus (LACV) - induced cell death in SH-SY5Y cells (AID 1508616);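 further: top concentration of the series differs between compounds; higher means more rescue of cells from virus-induced death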
Outline: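 Rescue of virus-induced death was read as ATPLite luminescence after 6 days at 37C, scaled between DMSO wells with LACV and without virus. Cells were SH-SY5Y, 6000/well, infected at 0.01 MOI after compound addition.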

[3] = molecular target: Calcium and integrin-binding protein 1 (Homo sapiens) (UniProt Q99828); assay: Validation qHTS for Identification of Calcium Integrin Binding protein 1 (CIB1) Competitor (AID 1508618)
Outline: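 In this qHTS validation, the LOPAC set (up to 114 uM) was tested for blocking CIB1 binding to a fluorescein-tagged alphaIIb peptide, with FP detection at 480/540 nm.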

[4] = Primary qHTS for small molecule stabilizers of the endoplasmic reticulum resident proteome: Secreted ER Calcium Modulated Protein (SERCaMP) assay (AID 1508630)
Outline: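 The SH-SY5Y reporter protocol was run at 3 concentrations up to 38.3 uM (primary) or 11 concentrations (follow-up): 16 h compound, 100 nM thapsigargin for 4 h, then extracellular luciferase luminescence.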

[5] = molecular target: Papain (Carica papaya) (UniProt P00784); assay: Primary qHTS assay for inhibitors of the protease papain (AID 1645873);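 further: papain turnover of Z-FR-AMC read as the AMC fluorescence gain over 10 min; series mostly up to about 50 µM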
[6] = molecular target: Rap guanine nucleotide exchange factor 3 (Homo sapiens) (UniProt O95398); assay: Confirmatory qHTS for antagonist of cAMP-regulated guanine nucleotide exchange factor 3 (EPAC1) (AID 1645880); further: nearly all actives have a fitted effect of over 55% in size
Outline: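 Released BODIPY-GDP fluoresces less than Rap1-bound BODIPY-GDP; the signal is followed at 480/540 nm at 5-min intervals over 30 min, after 5 min at room temperature. Reactions contain 100 nM EPAC1, 250 nM RAP1B-BODIPY-GDP and 50 uM GDP; results are normalized to ATA and DMSO.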

[7] = molecular target: Rap guanine nucleotide exchange factor 3 (Homo sapiens) (UniProt O95398); assay: Confirmatory qHTS for agonist of cAMP-regulated guanine nucleotide exchange factor 3 (EPAC1) (AID 1645881);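 further: EPAC1 catalysed release of BODIPY-GDP from Rap1B seen as fluorescence loss; nearly all actives have a fitted effect of over 75% in size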
[8] = molecular target: Rap guanine nucleotide exchange factor 4 (Homo sapiens) (UniProt Q8WZA2); assay: Confirmatory qHTS for agonist of cAMP-regulated guanine nucleotide exchange factor 4 (EPAC2) (AID 1645884);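 further: nucleotide exchange releases bodipy-GDP from Rap1 and this lowers its fluorescence; nearly all actives have a fitted effect of over 65% in size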
[9] = Confirmatory qHTS for small molecule stabilizers of the endoplasmic reticulum resident proteome: Secreted ER Calcium Modulated Protein (SERCaMP) assay (AID 1508628); further: series mostly up to about 76 µM; nearly all actives have a fitted effect of over 40% in size
Outline: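 Reporter secretion upon ER calcium depletion (100 nM thapsigargin, 4 h, 37C) is measured as medium luminescence with coelenterazine, after 16 h compound pretreatment of SH-SY5Y-GLuc-SERCaMP cells; primary at three concentrations up to 38.3 uM, follow-up at 11 (up to 76.6 uM).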

Measured: Potency

Chain of Single-stranded DNA cytosine deaminase (Homo sapiens) (Q9GZX7 whole entry, looked up): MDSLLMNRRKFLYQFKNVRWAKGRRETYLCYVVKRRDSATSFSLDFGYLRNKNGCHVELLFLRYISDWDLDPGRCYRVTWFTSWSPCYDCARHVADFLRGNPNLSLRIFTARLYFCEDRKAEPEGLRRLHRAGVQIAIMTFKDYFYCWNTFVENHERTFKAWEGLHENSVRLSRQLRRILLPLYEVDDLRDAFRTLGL
Chain of Papain (Carica papaya) (P00784 whole entry, looked up): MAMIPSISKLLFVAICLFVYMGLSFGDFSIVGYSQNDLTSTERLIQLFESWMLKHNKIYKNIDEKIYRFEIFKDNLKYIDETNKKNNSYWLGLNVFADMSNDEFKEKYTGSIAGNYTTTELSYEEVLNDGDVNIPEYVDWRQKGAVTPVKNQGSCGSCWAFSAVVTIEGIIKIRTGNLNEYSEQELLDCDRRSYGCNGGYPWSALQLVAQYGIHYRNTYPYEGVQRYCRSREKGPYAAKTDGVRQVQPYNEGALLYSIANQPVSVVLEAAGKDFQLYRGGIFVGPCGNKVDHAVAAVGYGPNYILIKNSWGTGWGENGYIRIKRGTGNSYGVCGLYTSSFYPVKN
Chain of Calcium and integrin-binding protein 1 (Homo sapiens) (Q99828 whole entry, looked up): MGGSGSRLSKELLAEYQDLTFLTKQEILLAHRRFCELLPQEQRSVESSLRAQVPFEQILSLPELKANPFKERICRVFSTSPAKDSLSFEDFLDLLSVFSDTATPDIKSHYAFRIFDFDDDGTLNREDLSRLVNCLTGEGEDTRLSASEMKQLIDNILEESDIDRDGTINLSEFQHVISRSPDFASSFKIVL
Chain of Rap guanine nucleotide exchange factor 3 (Homo sapiens) (O95398 whole entry, looked up): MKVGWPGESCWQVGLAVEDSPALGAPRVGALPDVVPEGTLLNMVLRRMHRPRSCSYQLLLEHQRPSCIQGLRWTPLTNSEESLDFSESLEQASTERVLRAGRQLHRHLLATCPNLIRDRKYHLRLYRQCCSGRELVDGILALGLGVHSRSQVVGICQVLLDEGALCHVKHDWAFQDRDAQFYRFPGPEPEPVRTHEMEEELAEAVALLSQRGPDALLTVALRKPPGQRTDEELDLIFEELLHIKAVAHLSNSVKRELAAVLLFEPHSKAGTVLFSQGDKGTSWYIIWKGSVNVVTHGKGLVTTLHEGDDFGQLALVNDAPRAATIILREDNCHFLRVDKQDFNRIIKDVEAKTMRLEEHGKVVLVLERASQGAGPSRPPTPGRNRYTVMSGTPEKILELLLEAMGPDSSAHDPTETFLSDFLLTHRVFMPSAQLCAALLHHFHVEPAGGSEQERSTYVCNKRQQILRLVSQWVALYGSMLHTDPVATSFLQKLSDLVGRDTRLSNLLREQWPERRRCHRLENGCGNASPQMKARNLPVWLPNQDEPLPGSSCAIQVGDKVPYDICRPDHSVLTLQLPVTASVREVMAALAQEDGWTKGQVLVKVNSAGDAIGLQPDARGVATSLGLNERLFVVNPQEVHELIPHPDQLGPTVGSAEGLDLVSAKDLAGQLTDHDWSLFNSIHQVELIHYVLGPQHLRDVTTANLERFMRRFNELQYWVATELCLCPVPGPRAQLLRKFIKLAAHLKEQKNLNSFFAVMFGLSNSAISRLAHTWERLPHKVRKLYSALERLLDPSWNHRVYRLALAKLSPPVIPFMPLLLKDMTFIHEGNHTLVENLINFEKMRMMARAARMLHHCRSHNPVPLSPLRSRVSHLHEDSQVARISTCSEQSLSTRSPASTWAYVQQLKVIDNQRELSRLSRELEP
Chain of Rap guanine nucleotide exchange factor 4 (Homo sapiens) (Q8WZA2 whole entry, looked up): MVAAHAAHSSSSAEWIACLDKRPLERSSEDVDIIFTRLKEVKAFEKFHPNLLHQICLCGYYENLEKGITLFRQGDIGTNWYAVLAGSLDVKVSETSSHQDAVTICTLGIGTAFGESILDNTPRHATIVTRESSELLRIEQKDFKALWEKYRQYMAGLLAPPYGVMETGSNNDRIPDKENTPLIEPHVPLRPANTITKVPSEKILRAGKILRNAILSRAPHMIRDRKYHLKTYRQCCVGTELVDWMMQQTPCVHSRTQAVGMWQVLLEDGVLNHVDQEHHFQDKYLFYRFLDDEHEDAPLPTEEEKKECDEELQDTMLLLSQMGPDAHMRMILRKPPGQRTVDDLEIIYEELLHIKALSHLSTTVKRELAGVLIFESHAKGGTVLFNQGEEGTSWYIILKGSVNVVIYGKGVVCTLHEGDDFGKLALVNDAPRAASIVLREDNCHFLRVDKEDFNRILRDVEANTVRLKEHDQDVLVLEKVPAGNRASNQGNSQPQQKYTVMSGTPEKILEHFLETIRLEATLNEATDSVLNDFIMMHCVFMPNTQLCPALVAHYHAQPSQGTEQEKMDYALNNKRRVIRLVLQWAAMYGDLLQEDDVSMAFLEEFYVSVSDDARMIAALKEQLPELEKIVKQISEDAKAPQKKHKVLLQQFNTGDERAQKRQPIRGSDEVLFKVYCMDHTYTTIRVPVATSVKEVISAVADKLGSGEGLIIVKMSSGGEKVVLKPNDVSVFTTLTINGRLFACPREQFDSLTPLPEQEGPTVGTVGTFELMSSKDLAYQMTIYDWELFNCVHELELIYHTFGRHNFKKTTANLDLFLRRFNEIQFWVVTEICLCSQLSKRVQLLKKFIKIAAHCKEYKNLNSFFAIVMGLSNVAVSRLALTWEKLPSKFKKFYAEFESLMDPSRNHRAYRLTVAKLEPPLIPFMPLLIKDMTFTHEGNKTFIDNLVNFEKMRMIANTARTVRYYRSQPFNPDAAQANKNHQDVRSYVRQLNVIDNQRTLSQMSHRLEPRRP

O=C(O)c1cc([N+](=O)[O-])ccc1NCCCc1ccccc1
inactive: [1] | [2] | [3] | [4] | [5] | [6] | [7] | [8]

NC(CCCP(=O)(O)O)C(=O)O (stereo unspecified)
inactive: [1] | [2] | [3] | [4] | [5]

NCCCS(=O)(=O)O
inactive: [1] | [2] | [3] | [4] | [5]

CN1CCc2cc(O)c(O)cc2C(c2ccccc2)C1 (stereo unspecified)
inactive: [1] | [2]

CN1CCc2cc(NC(=O)Nc3cccnc3)ccc21
inactive: [1] | [2] | [3] | [4] | [5]

Cc1cc(NC(=O)Nc2ccc3c(ccn3C)c2)sn1
inactive: [1] | [2] | [3] | [4] | [5]

Fc1cccc(/C=N/N=C/c2cccc(F)c2)c1
inactive: [1] | [2] | [3] | [4] | [5]

OCC1O[C@H](O)C(Cl)C(O)C1O (stereo partly specified)
inactive: [1] | [2] | [3] | [4] | [5]

COc1cccc(OC)c1OCCNCC1COc2ccccc2O1 (stereo unspecified)
inactive: [1] | [2] | [3] | [4] | [5]

Nc1nc(Nc2ccccc2)nc2c1ncn2[C@@H]1O[C@H](CO)[C@@H](O)[C@H]1O
inactive: [1] | [2] | [3] | [4] | [5]

Cc1ccc(C(=O)O[C@H](C(=O)O)[C@@H](OC(=O)c2ccc(C)cc2)C(=O)O)cc1 (tested in a mixture with another compound)
inactive: [1] | [2] | [9]

CCc1c(C(=O)NCCc2ccc(N3CCCCC3)cc2)[nH]c2ccc(Cl)cc12
inactive: [1] | [2] | [4]
